Laboratory results reported in article PMC8384837, “Expanding the binding specificity for RNA recognition by a PUF domain”.

Tests used:
Experiment in all cases: yeast three-hybrid, YBZ-1, SC-Leu-His + 0.5 mM 3-AT, 4 days
Conditions in all cases: tags: N-Gal4 AD-HA kept; label: inside an RPR1-promoter hybrid RNA with tandem MS2 sites; ssRNA
PUM1 PUF domain R7-RKR = PUM1 PUF domain R7-RKR (Homo sapiens, UniProt Q14671 828-1176, S1079R;N1080K;E1083R)
Method in brief: (§1)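 The interaction score is the logarithmic change in variant frequency from input to selection. It uses log2, with a pseudocount of 1 for absent variants, and frequencies came from PCR-amplified, Illumina-sequenced repeat regions. The libraries were Pumilio-1 PUF domains randomized at the three base-contacting residues per repeat, co-expressed with matching RNA elements in strain YBZ-1 (LexA–MS2 coat fusion, HIS3 reporter). Plating lasted four days on SC-Leu (input) or SC-Leu-His + 0.5 mM 3-AT (selection).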

PUM1 PUF domain R1-RWT = PUM1 PUF domain R1-RWT (Homo sapiens, UniProt Q14671 828-1176, S863R;R864W;Q867T)
PUM1 PUF domain R1-RWT, sequence (Q14671 828-1176 S863R/R864W/Q867T): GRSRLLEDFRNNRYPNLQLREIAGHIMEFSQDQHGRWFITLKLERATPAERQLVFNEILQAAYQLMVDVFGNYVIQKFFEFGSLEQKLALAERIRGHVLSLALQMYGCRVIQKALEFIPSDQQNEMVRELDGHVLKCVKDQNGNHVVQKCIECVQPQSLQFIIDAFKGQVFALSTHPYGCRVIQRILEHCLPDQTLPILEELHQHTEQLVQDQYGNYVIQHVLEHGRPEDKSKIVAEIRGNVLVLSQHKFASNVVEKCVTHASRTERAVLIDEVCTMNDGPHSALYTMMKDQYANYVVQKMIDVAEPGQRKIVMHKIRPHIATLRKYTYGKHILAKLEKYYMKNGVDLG
Method in brief: as §1

PUM1 PUF domain R1-VFR = PUM1 PUF domain R1-VFR (Homo sapiens, UniProt Q14671 828-1176, S863V;R864F;Q867R)
Method in brief: as §1

PUM1 PUF domain R1-GAS = PUM1 PUF domain R1-GAS (Homo sapiens, UniProt Q14671 828-1176, S863G;R864A;Q867S)
Method in brief: as §1

PUM1 PUF domain R3-RMK = PUM1 PUF domain R3-RMK (Homo sapiens, UniProt Q14671 828-1176, C935R;R936M;Q939K)
Method in brief: as §1

PUM1 PUF domain R5-QKC = PUM1 PUF domain R5-QKC (Homo sapiens, UniProt Q14671 828-1176, C1007Q;R1008K;Q1011C)
Method in brief: as §1

PUM1 PUF domain R5-TRA = PUM1 PUF domain R5-TRA (Homo sapiens, UniProt Q14671 828-1176, C1007T;Q1011A)
PUM1 PUF domain R5-TRA, sequence (Q14671 828-1176 C1007T/Q1011A): as the sequence (Q14671 828-1176 S863R/R864W/Q867T) above, with R36S, W37R, T40Q, C180T, Q184A counted along it
Method in brief: as §1

PUM1 PUF domain R6-CFC = biological target: T1, PUM1 PUF domain R6-CFC (Homo sapiens, UniProt Q14671 828-1176, N1043C;Y1044F;Q1047C)
T1 sequence: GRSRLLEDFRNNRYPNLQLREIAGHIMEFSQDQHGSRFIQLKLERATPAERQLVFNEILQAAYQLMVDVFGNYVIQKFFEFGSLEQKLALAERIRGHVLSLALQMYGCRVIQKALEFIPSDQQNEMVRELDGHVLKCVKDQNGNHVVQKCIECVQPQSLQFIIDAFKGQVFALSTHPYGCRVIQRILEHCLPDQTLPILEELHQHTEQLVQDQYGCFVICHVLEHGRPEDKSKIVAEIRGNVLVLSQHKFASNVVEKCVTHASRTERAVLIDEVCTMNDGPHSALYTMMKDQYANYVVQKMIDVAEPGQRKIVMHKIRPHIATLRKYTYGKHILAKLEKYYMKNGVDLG
Method in brief: as §1

PUM1 PUF domain R7-RNK = PUM1 PUF domain R7-RNK (Homo sapiens, UniProt Q14671 828-1176, S1079R;E1083K)
PUM1 PUF domain R7-RNK, sequence (Q14671 828-1176 S1079R/E1083K): as the sequence (Q14671 828-1176 S863R/R864W/Q867T) above, with R36S, W37R, T40Q, S252R, E256K counted along it
Method in brief: as §1

PUM1 PUF domain R4-DHE = PUM1 PUF domain R4-DHE (Homo sapiens, UniProt Q14671 828-1176, N971D;Q975E)
Method in brief: as §1

PUM1 PUF domain R4-SWG = PUM1 PUF domain R4-SWG (Homo sapiens, UniProt Q14671 828-1176, N971S;H972W;Q975G)
Method in brief: as §1

**Q.** Which binding signal (PUM1 PUF domain R7-RKR) does the source give for “GGCUAGAACUAGUGGAUCCCCCGGCGCCCGGCGGCUCGAGCCCGGGUAAGUUUAAAUAGUCUGCAUGCCGCCGGGCGCCAUGCCUGCAGGUCGACUCUAGAAAACAUG” here?
**A.** 2.99 log2 enrichment (interaction score)

**Q.** Which results are given for “GGCUAGAACUAGUGGAUCCCCCGGCGCCCGGCGGCUCGAGCCCGGGUAAGUGUAAAUCGUCUGCAUGCCGCCGGGCGCCAUGCCUGCAGGUCGACUCUAGAAAACAUG”?
**A.** binding signal (PUM1 PUF domain R1-RWT): 5.45 log2 enrichment (interaction score); binding signal (PUM1 PUF domain R1-VFR): 3.96 log2 enrichment (interaction score); binding signal (PUM1 PUF domain R1-GAS): 2.52 log2 enrichment (interaction score)

**Q.** “GGCUAGAACUAGUGGAUCCCCCGGCGCCCGGCGGCUCGAGCCCGGGUAAGUGUAAUUAGUCUGCAUGCCGCCGGGCGCCAUGCCUGCAGGUCGACUCUAGAAAACAUG” was tested. Which binding signal (PUM1 PUF domain R3-RMK) did it give?
**A.** 4.31 log2 enrichment (interaction score)

**Q.** Which binding signal (PUM1 PUF domain R5-QKC) does the source give for “GGCUAGAACUAGUGGAUCCCCCGGCGCCCGGCGGCUCGAGCCCGGGUAAGUGUUAAUAGUCUGCAUGCCGCCGGGCGCCAUGCCUGCAGGUCGACUCUAGAAAACAUG” here?
**A.** 3.74 log2 enrichment (interaction score)

**Q.** And the binding signal (PUM1 PUF domain R5-TRA)?
**A.** 2.4 log2 enrichment (interaction score)

**Q.** With “GGCUAGAACUAGUGGAUCCCCCGGCGCCCGGCGGCUCGAGCCCGGGUAAGUGAAAAUAGUCUGCAUGCCGCCGGGCGCCAUGCCUGCAGGUCGACUCUAGAAAACAUG” as the sequence, how does the binding signal (PUM1 PUF domain R6-CFC) read?
**A.** 4.06 log2 enrichment (interaction score)

**Q.** How did the binding signal (PUM1 PUF domain R7-RNK) turn out when “GGCUAGAACUAGUGGAUCCCCCGGCGCCCGGCGGCUCGAGCCCGGGUAAGUAUAAAUAGUCUGCAUGCCGCCGGGCGCCAUGCCUGCAGGUCGACUCUAGAAAACAUG” was run?
**A.** 2.99 log2 enrichment (interaction score)

**Q.** How did the binding signal (PUM1 PUF domain R4-DHE) turn out when “GGCUAGAACUAGUGGAUCCCCCGGCGCCCGGCGGCUCGAGCCCGGGUAAGUGUACAUAGUCUGCAUGCCGCCGGGCGCCAUGCCUGCAGGUCGACUCUAGAAAACAUG” was run?
**A.** 2.01 log2 enrichment (interaction score)

**Q.** With “GGCUAGAACUAGUGGAUCCCCCGGCGCCCGGCGGCUCGAGCCCGGGUAAGUGUAUAUAGUCUGCAUGCCGCCGGGCGCCAUGCCUGCAGGUCGACUCUAGAAAACAUG” as the sequence, how does the binding signal (PUM1 PUF domain R4-DHE) read?
**A.** 4.57 log2 enrichment (interaction score)

**Q.** And the binding signal (PUM1 PUF domain R4-SWG)?
**A.** 2.5 log2 enrichment (interaction score)
